SRC3 inh – inhibits human SRC3 coactivator; Q9Y6Q9; HEK293 GAL4-SRC3 luciferase reporter, luminescence; inhibition, % at 3.6 µM; 0.17% of 360,000 active;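 active means inhibition above a per-campaign cutoff, the mean of all compounds plus 3 SD, cut at about 60% in these data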;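 further: 0% = DMSO-treated cells and 100% = gossypol-treated cells at 36 µM; higher means less SRC3-driven luciferase light from the GAL4 reporter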
NCOA2 inhibitor – inhibits human steroid receptor coactivator 2; Q15596; HEK293 GAL4-SRC2 luciferase reporter, luminescence; inhibition, % at 9 µM; 0.17% of 370,000 active; AID 651957;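 active means inhibition above the mean inhibition of all tested compounds plus 3 SD, set per campaign, cut at about 52% in these data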;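 further: 0% = DMSO treated cells and 100% = cells given Gossypol at 36 µM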
GalR3 antagonist – antagonists of human GalR3; O60755; HEK293 GalR3-CNG cAMP membrane potential fluorescence; galR3 body fused to GalR1 C-terminus; inhibition, % at 3 µM; 0.44% of 360,000 active; AID 651719;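 active means inhibition above the screen-wide average plus 3 SD, cut at about 13% in these data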;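 further: forskolin and galanin both at EC90 stimulate the cells; cAMP rise reported by CNG channel membrane potential dye signal; 0% = forskolin plus galanin with DMSO and 100% = forskolin alone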
SRC1 inh – inhibitors of human steroid receptor coactivator 1 (SRC1); HEK293 GAL4-SRC1 luciferase reporter, luminescence; inhibition, % at 3.6 µM; 0.12% of 360,000 active; AID 588354;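 active means inhibition above the campaign mean plus 3 SD, with each screening campaign given its own cutoff, cut at about 60% in these data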;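 further: 0% = DMSO treated cells and 100% = gossypol at 36 µM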
Target sequence (Q15788 whole entry, looked up, the tested form may be a part): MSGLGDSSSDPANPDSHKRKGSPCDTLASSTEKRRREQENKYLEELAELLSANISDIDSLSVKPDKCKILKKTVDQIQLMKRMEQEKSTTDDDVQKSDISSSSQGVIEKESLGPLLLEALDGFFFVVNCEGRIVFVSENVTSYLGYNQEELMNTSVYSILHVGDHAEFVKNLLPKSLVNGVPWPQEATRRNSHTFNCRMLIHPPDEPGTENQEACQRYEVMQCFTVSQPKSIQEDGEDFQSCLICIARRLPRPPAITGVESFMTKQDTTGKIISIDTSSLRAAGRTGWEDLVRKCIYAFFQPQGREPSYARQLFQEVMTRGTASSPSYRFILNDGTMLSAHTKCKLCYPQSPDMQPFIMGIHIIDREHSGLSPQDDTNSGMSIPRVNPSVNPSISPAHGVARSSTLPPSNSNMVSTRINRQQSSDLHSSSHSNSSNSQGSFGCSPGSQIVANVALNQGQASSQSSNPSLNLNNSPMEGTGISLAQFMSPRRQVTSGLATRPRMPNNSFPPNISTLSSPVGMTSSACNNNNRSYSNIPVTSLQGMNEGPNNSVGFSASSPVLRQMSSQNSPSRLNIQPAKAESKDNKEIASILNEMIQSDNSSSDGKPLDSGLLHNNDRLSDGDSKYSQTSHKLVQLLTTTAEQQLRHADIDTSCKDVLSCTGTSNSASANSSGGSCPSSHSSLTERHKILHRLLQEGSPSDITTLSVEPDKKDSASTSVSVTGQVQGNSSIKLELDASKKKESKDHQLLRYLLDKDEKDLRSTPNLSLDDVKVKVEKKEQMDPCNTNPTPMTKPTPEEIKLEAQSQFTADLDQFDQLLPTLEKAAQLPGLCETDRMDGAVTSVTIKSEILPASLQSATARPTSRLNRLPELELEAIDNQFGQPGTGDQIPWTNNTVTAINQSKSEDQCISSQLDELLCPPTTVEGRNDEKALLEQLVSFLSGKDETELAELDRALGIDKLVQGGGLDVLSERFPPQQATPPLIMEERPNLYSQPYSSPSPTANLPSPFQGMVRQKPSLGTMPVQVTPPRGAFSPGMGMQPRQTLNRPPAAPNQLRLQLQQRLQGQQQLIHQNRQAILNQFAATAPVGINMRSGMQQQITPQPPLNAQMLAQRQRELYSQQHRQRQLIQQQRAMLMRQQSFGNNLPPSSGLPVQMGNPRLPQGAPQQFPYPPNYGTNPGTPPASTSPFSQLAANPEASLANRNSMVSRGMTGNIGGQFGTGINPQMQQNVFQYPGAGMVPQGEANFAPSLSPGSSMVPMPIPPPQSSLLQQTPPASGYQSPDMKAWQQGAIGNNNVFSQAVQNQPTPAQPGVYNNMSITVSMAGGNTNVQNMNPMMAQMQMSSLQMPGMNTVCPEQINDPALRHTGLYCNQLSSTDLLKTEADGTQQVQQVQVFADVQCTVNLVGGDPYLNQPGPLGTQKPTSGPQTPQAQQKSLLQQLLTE
LRH-1 inv ag – NR5A2 inverse agonism in reporter assay. HEK293T StAR-luciferase reporter, LRH-1 transfected, 24 h. inhibition, % at 3.6 µM. 0.13% of 360,000 active;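 active means inhibition above the mean inhibition of all tested compounds plus 3 SD, cut at about 73% in these data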;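 further: 0% = DMSO wells and 100% = reporter-only cells lacking LRH-1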
NR2F2 inh – blocks human COUP-TFII nuclear receptor | inhibition, % at 8.6 µM | 0.7% of 370,000 active | HEK293T NGFI-A luciferase reporter, luminescence | AID 686940;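 active means inhibition above a per-plate cutoff, mean inhibition of test wells between control levels plus 3 SD, cut at about 38% in these data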;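 further: cells cotransfected with COUP-TFII expression vector driving the NGFI-A reporter; 0% = median of COUP-TF2 test wells and 100% = reporter-only cells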
GalR3 conf – confirmation of human galanin receptor 3 antagonists. shares compounds with GalR3 antagonist. HEK293 GalR3 CNG cAMP biosensor, membrane potential fluorescence; galR3 fused to GalR1 carboxy tail; challenged with forskolin and galanin at EC90. inhibition, % at 3 µM. 59% of 1,600 active. AID 652245;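 active means inhibition above the primary screen's cutoff, the mean inhibition of all screened compounds plus 3 SD, cut at about 13% in these data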;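 further: 0% = forskolin plus galanin and 100% = forskolin alone with DMSO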
CNG parental – acts as nonspecific agonist in parental HEK-CNG cells; HEK293-CNG parental cells, cAMP membrane potential fluorescence; normalised: DMSO wells 0%, forskolin wells 100%; shares compounds with GalR3 antagonist; 10% of 1,600 active; activation, % at 3 µM; AID 652268; in the data active means activation above about 1.3%
Active calls of the source: *; . = no result given. Only some compounds are listed: those with a hit (about 1.1% of all), similar ones and a draw of the others.

SMILES | SRC3 inh | NCOA2 inhibitor | GalR3 antagonist | SRC1 inh | LRH-1 inv ag | NR2F2 inh | GalR3 conf | CNG parental
COc1ccc(-c2cc(-c3n[nH]c(=S)n3-c3cc(OC)ccc3OC)[nH]n2)cc1 | -6.4 | -0.7 | 24.1* | -11.6 | -13.0 | 1.4 | 12.1 | 0.6
CN(CCCOC(=O)c1occ2ccccc12)C1CN(Cc2cn(Cc3ccccc3Cl)nn2)S(=O)(=O)C1 (configuration not stated) | . | -29.2 | . | . | . | 14.5 | . | .
COc1cc2c(cc1OC)-c1cc(Nc3ccc4c(c3)OCCO4)nc(=O)n1CC2 | 45.9 | 6.9 | 59.3* | 16.1 | 23.3 | -36.7 | 57.1* | -0.4
Cc1ccc(C)c(N(C)C(=O)c2cc3c(=O)[nH]c4ccc(C)cc4c3s2)c1 | 8.9 | -11.0 | 15.8* | -14.2 | 9.7 | 17.5 | 19.2* | 3.2*
CN(C)S(=O)(=O)c1ccc(C(=O)Nc2nc(-c3cc4ccccc4o3)cs2)cc1 | -9.4 | -10.6 | 93.2* | -10.3 | 1.0 | 34.6 | 102.7* | -1.2
CCn1c(SCC(=O)Nc2ccccc2-c2ccccc2)nnc1-c1ccc(Cl)cc1 | . | -9.9 | . | . | . | -8.0 | . | .
CN(CCCNC(=O)c1cn(C)c2ccc(S(=O)(=O)N(C)C)cc2c1=O)c1ccccc1 | 5.5 | 1.0 | 20.3* | -4.6 | 3.1 | 0.7 | 5.7 | 0.8
CCOc1ccc2[nH]c(SCC(=O)OC)c([N+](=O)[O-])c2c1 | 17.1 | 9.1 | 19.5* | 9.9 | 4.4 | 4.5 | 17.4* | -1.0
COc1cc(C(=O)O[C@H]2C/C(C)=C/CC[C@]3(C)O[C@@H]3C(O)C2C(C)C)cc(OC)c1OC (some centres not stated) | 1.4 | -0.8 | -2.5 | -11.2 | 12.7 | 2.8 | . | .
COc1cc2c(cc1OC)-c1cc(Nc3ccccc3Br)nc(=O)n1CC2 | -37.5 | -31.5 | 48.9* | -25.9 | 18.1 | -34.7 | 60.7* | 1.2
O=C(CN1CCC(c2nc3ccccc3s2)CC1)N1CCCCC1 | 1.6 | 1.1 | -7.9 | -5.9 | -1.7 | -6.9 | . | .
CCOc1ccccc1Nc1cc2n(c(=O)n1)CCc1cc(OC)c(OC)cc1-2 | -23.0 | -27.4 | 52.5* | -25.4 | -13.1 | -96.7 | 66.7* | 0.6
CCCc1ccccc1OCCNC(=O)c1cc(=O)n(C)c(=O)n1C | -3.8 | 11.5 | 15.9* | -22.6 | 7.8 | 9.2 | 4.6 | 0.4
COc1cc2c(cc1OC)-c1cc(Nc3cccc(C)c3)nc(=O)n1CC2 | -25.0 | -23.3 | 52.5* | 2.9 | -14.8 | -81.9 | 59.0* | 0.8
Cc1csc(SCC(=O)Nc2sc3c(c2C#N)CCC3)n1 | -14.8 | -5.3 | 0.2 | 1.9 | -7.7 | -8.0 | . | .
COc1ccc(Cl)c(-c2cc(C(=O)Nc3ccc(C)c(NS(C)(=O)=O)c3)[nH]n2)c1 | -1.7 | 18.9 | -7.3 | -6.8 | 20.6 | 25.3 | . | .
COc1ccc(NC(=O)c2cc3c(C)nn(-c4ccccc4)c3s2)cc1 | . | 14.5 | . | . | . | -2.4 | . | .
CN(C)c1nc(N)c2nccnc2n1 | -2.0 | -0.1 | -6.5 | -47.6 | -24.9 | 7.4 | . | .
Cc1cc(C(=O)OCCCN(C)C2CN(Cc3cn(Cc4ccccc4C(F)(F)F)nn3)S(=O)(=O)C2)no1 (configuration not stated) | . | -11.8 | . | . | . | 7.0 | . | .
COc1cc(OC)c(C#N)c(S(=O)(=O)Cc2ccccc2)c1 | 9.2 | 0.4 | -4.5 | -3.9 | 8.3 | -0.3 | . | .
c1ccc(-c2c[nH]c3cccc(-c4cc5ccccc5o4)c23)cc1 | . | -4.1 | . | . | . | 9.0 | . | .
CCCn1c2ccccc2c2nnc(SCc3[nH]c(=O)[nH]c3C(=O)CCCCC(=O)OCC)nc21 | -17.2 | -14.8 | 16.8* | -3.3 | -27.4 | 18.3 | 12.1 | 0.5
COc1cc2c(cc1OC)-c1cc(Nc3ccccc3)nc(=O)n1CC2 | -5.1 | -33.9 | 44.1* | -1.4 | -16.2 | -21.6 | 57.3* | 0.6
Cc1cc(F)ccc1N1CCC(N2CCN(CCC(C)C)C(CCO)C2)CC1 (configuration not stated) | 21.4 | 28.0 | -3.3 | 2.5 | 11.9 | 13.3 | . | .
COc1ccccc1OCc1ccc(C(=O)OCC2CCCO2)o1 (configuration not stated) | 6.0 | 14.7 | 14.6* | -18.9 | -7.9 | -12.1 | 2.7 | -0.2
SMILES | SRC3 inh | NCOA2 inhibitor | GalR3 antagonist | SRC1 inh | LRH-1 inv ag | NR2F2 inh | GalR3 conf | CNG parental
COc1ccc(NC(=O)COc2nc3ccccc3nc2N2CCOCC2)c(OC)c1 | 16.9 | -15.2 | 13.8* | -4.3 | 3.3 | -1.3 | 8.1 | -0.3
CCN1CC(=O)Nc2cc(S(=O)(=O)N3CCOCC3)ccc21 | 11.5 | 12.6 | 15.6* | 0.8 | -4.1 | 5.6 | -2.2 | 0.2
O=C(CSc1nnc(-c2ccccc2)n1-c1ccc(Cl)cc1)NN=Cc1c[nH]c2ccccc12 | . | 3.9 | . | . | . | -0.1 | . | .
COc1ccc(S[C@]2(C(=O)N3CCN(C(C)=O)CC3)CC(=O)N(C(=O)CCc3ccccc3)[C@@H]2c2ccc(OC)cc2)cc1 | . | 21.4 | . | . | . | 12.1 | . | .
COc1ccccc1CNC(=O)NNC(=O)CCn1nc(C)c([N+](=O)[O-])c1C | . | -1.2 | . | . | . | 3.7 | . | .
Cc1sc2ncnc(N3CCCCC3)c2c1C | 20.9 | 17.6 | -6.8 | -0.1 | 7.2 | -13.5 | . | .
COc1ccccc1N1C(=O)S/C(=C\c2cc(C)n(C)c2C)C1=O | -71.8 | -43.5 | 18.7* | -66.1 | -118.7 | -45.6 | 0.7 | 0.2
CCOC(=O)C1=C(C)NC2=C(C(=O)CCC2)C1c1ccc(O)c(OCC)c1 (configuration not stated) | -11.9 | 7.1 | 16.5* | -0.3 | 5.2 | 18.7 | 23.8* | 0.1
CN(C)S(=O)(=O)c1ccc(Cl)c(C(=O)NCCNC(=O)c2cc(S(=O)(=O)N(C)C)ccc2Cl)c1 | 18.6 | 6.8 | 12.7* | 6.2 | -12.6 | -5.1 | 8.2 | 0.3
CCN(CC)C(=O)CN1C(=O)C2CCCCN2C(=O)c2ccccc21 (configuration not stated) | . | 6.3 | . | . | . | -1.7 | . | .
CC1CC(C)CN(CCCNC(=O)c2cn(C)c3ccc(S(=O)(=O)N4CCCC4)cc3c2=O)C1 (configuration not stated) | 8.4 | -16.1 | -0.7 | -5.4 | 4.4 | -13.4 | . | .
CCN(CC)C(=O)CC[C@H]1CC[C@]2(CCCN(Cc3ccccn3)C2)O1 | . | -2.6 | . | . | . | -30.3 | . | .
OCC1OC(n2cnc3c(NC4CCCCC4)ncnc32)C(O)C1O (configuration not stated) | -65.0 | -29.2 | 35.8* | -48.8 | 3.9 | -51.0 | 49.3* | 0.3
O=C(NCCN1CCOCC1)C1CCN(c2ncnc3c2sc2cccc(F)c23)CC1 | -9.8 | -14.2 | 15.2* | -12.4 | 10.9 | -4.4 | 2.4 | 0.1
CC(C)CNC(=O)OCc1cn(Cc2cc(F)cc(F)c2)nn1 | . | 13.2 | . | . | . | -6.1 | . | .
CC(C)(C)OC(=O)n1cc(-c2ccccc2)c2c(-c3ccccc3)c(O)ccc21 | . | 10.3 | . | . | . | 4.8 | . | .

From PubChem BioAssay
